Assay results taken from PMC12136788.
Numbering of substitutions follows the chain as printed. Over roughly 24,000 sequences, “enrichment r” has its median near 0.99; the highest 2% begin near 3.7. Shown is part of a subset that was picked to be rich in the highest values.

T1: UNK ZnF1-3 (human, UniProt Q9C0B0 31-174)
T1 sequence: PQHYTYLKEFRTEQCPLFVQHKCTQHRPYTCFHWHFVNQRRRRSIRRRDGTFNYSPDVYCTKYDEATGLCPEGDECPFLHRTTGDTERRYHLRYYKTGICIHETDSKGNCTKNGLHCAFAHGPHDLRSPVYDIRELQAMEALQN

B1: chrX:71482573:71482574:-_ENSMUSG00000031328_ENSMUST00000144429|mus_hu|FALSE|FALSE (ssRNA)
RNA: GGGAGUUCUACAGUCCGACGAUCCUGCCACUGAGAAAGGGCUCUUAGGGAUGGGAUCCCCUCCAUAAGUGACAUUGACGCCUACUGGACCCUGCUGGACAGGCGUGUACUUGACUGUGUAGGUGUUGUCAUGGUGGUCGAUGACAACAGAGGAUUGAGCAUCA
B2: chr6:38652254:38652255:-_ENSG00000124767_ENST00000373365|hu_hu|hu_hu_hu_mus_False|18_28 (ssRNA)
RNA: GGGAGUUCUACAGUCCGACGAUCCGAGAACUUCAUAGCAGGGAAGUCAAGCUUCUGCAGGAGGGUCAGUCCAAGAACCCUCGUAUAAAAAUCCAGGGACUUCUUAGGAUCCUUCACUCGUAGCAUGGUUUGCUGCAGUAGAAACAACAGAGGAUUGAGCAUCA
B3: chr18:67804014:67804015:+_ENSMUSG00000024537_ENSMUST00000025418|mus_hu|FALSE|FALSE (ssRNA)
RNA: GGGAGUUCUACAGUCCGACGAUCACAAUCGGUAUAGAAGUAACCAAUCUUAGACAUAUUCAGUGUAGAAAUAAUCAGAUCCAUUGCAAGCUGGCCAACAUUUCCAACAGAUACUGCUGGCCUGAAGAUGGGAGUGGAGAGGGACAACAGAGGAUUGAGCAUCA
B4: 58380664_58380784_167_CDS_ENSMUSG00000075700_ENSMUST00000107924|mouse|control|control (ssRNA)
RNA: GGGAGUUCUACAGUCCGACGAUCCUUGAGCAGCGGCCCGGUGGCGUACUGCAUCUUUAAUCUCUUGCUGGGCACGCCGCCCAGGUUGGCAGAGGCCUCGCUGCGGACCACCGCCGACGCCGCCACCAGCAGAAGCAGCAGGAGCAACAGAGGAUUGAGCAUCA
B5: 5649169_5649289_955_CDS_ENSG00000160633_ENST00000592224|human|control|control (ssRNA)
RNA: GGGAGUUCUACAGUCCGACGAUCACAGUCCGUCCUCUCGCCAUCGCCUGGCUGCUCCGCGGGCUCCCUUUUCACUACCGCUAACAGGCUGUCUGCCUUGCUCGACUGAGCGUGUGCUGUUGACUCGCUGGCCAAAUCUAAAUCCAACAGAGGAUUGAGCAUCA
B6: chr14:53325254:53325255:-_ENSG00000073712_ENST00000341590|hu_hu|FALSE|FALSE (ssRNA)
RNA: GGGAGUUCUACAGUCCGACGAUCAACCACUUUGCAAUCUACUUCAGUACAAAUGAAGGACAAUCGUACUUCAUCUGCAAACUCUACGGUGACCAUUUUGAUUUCCCAGUUGACAUUCCACUGUUUCAUGUUGCUGAAACGCCACAACAGAGGAUUGAGCAUCA
B7: 93044292_93044412_1315_3pUTR_ENSMUSG00000027217_ENSMUST00000111265|mouse|control|control (ssRNA)
RNA: GGGAGUUCUACAGUCCGACGAUCAGGAACAGCUGGUCCCAGGCCAGCCCUAGGUCCUUGUAGAGCCCAUGCCCCUUGCUUUAGAGCCUAGGUGAGGCCCCUUCAUGUCUGUCUUUUUUGUUUGUUUGUUUGUUUAUUUAAAAACAACAGAGGAUUGAGCAUCA
B8: chr1:235505951:235505952:+_ENSG00000152904_ENST00000391855|hu_mus|motif|central (ssRNA)
RNA: GGGAGUUCUACAGUCCGACGAUCUUUGUAGGCUUUAGCUUCAAGCUCUCUAAGAGUGUGUCGAGUGUAUGCAAAAGAACCGGCAUCCUCCAGGUACUGCACACAAUACUUUUUAAUAUCUAUAUUCUCUGUUCUCUGGCGCAGCAACAGAGGAUUGAGCAUCA
B9: 52190027_52197400_608_3pUTR_ENSMUSG00000020402_ENSMUST00000102758|mouse|control|control (ssRNA)
RNA: GGGAGUUCUACAGUCCGACGAUCGUUGAUGUGCUCCCUCUUGUACCCUGUCUUGAUUUUAGCAUUUUUUUUCCCAGUGUUCGGCGAGAAUGACGAAUCAAAGGUGAGCUUCAGUCCACGAGCAAGCUGGUCUUCCACAGUGAUCAACAGAGGAUUGAGCAUCA
B10: chr17:60770872:60770873:+_ENSG00000011028_ENST00000303375|hu_hu|hu_hu_hu_mus_True|68_88 (ssRNA)
RNA: GGGAGUUCUACAGUCCGACGAUCUCUUUAAAAAAAAAAAAAAAAAGUUUAAAAACAAUAGCACAUUAUUUAAAAAAAGAACUACAAUAGAGGGUCCGCUUUGAGUUUUUGUUCACAUCGUCCUGCACUGGGACACGGGGACUGCAACAGAGGAUUGAGCAUCA
B11: chr17:60770872:60770873:+_ENSG00000011028_ENST00000303375|hu_hu|hu_hu_hu_mus_True|68_78 (ssRNA)
RNA: GGGAGUUCUACAGUCCGACGAUCUCUUUAAAAAAAAAAAAAAAAAGACAAACAAUAAUAAUGGCACAUUUAAAAAAAGAACUACAAUAGAGGGUCCGCUUUGAGUUUUUGUUCACAUCGUCCUGCACUGGGACACGGGGACUGCAACAGAGGAUUGAGCAUCA
B12: chr17:60770872:60770873:+_ENSG00000011028_ENST00000303375|hu_hu|hu_hu_hu_mus_True|48_68 (ssRNA)
RNA: B10 RNA with U47A, U48C, U49A, A52C, C55U, U87A, A88G, G89A, G91A, U94G
B13: 71650973_71651093_4703_CDS_ENSG00000075292_ENST00000264447|human|control|control (ssRNA)
RNA: GGGAGUUCUACAGUCCGACGAUCGUAAUCCAGUUUAGAAAGCUUGCCUUGCAGGGCUGAGAUCCUUCCACUGCCUCCUCUGGUAAGACUGCUCUGAGUAGGUUUGAAUUUACUGCUGCUUUCUGCCAAGCCUGACCUGGCACUCAACAGAGGAUUGAGCAUCA
B14: chr9:14812383:14812384:-_ENSMUSG00000031934_ENSMUST00000164273|mus_mus|mus_mus_mus_hu_True|38_108 (ssRNA)
RNA: GGGAGUUCUACAGUCCGACGAUCAUAGCUCAAGUAGAUACACGCUAACAGUAUAAUGAUGAGUGUCAGCAGGCGGCAGCUAAUGUACUUGAUGAUUAAAUGACUAGAAUUUUUCUUUGUCUUCAAGUACUGCUCCACAAUUGGCAACAGAGGAUUGAGCAUCA
B15: chr13:120183613:120183614:-_ENSMUSG00000025453_ENSMUST00000099149|mus_hu|FALSE|FALSE (ssRNA)
RNA: GGGAGUUCUACAGUCCGACGAUCGUAAAUAAAACUAAUCAGCGUUCCUGAUGUCUUUAAAAGGUCAGCUUCAUGAACACCUAAUGUUGGAUUAACCAUAGGGGCUCGCACUUUGACCACCAAAUCAGAAGCCAGCACUUCCUUCAACAGAGGAUUGAGCAUCA
B16: chr7:34927866:34927867:-_ENSMUSG00000052997_ENSMUST00000102746|mus_mus|FALSE|FALSE (ssRNA)
RNA: GGGAGUUCUACAGUCCGACGAUCGCUUUUGGCAGCAUCUUCAGCUUGUUUUGGCCCCACUUUUUCAGGGCUGUCACCAACUACUUCAAAUUCAACAUCCUUUCCAAGAUCUUCACUAUGAAGAAUGUUGAUCAGCAAAGUAUACAACAGAGGAUUGAGCAUCA
B17: chr6:52144354:52144355:-_ENSG00000112118_ENST00000229854|hu_hu|FALSE|FALSE (ssRNA)
RNA: GGGAGUUCUACAGUCCGACGAUCGGCUGGGGCCUUCUCCGGCAUCUCCUGGAUGGUGAUGGUCUGGUGAUCCUUGUAGACAGAAAGGCCAUAUUCUGUCUCAAGGGGAUUGUUCUCCUCAUCCUUGGUAGGAUAGACAGAGCUCAACAGAGGAUUGAGCAUCA
B18: chrX:15845472:15845473:-_ENSG00000182287_ENST00000329235|hu_hu|motif|central (ssRNA)
RNA: GGGAGUUCUACAGUCCGACGAUCCCACAAGAAGUCAUCAACAAGGGAGGAGAGUUAUGUCAGUCCAAUUUCUUCAAGAACACGGCGUGGGGUUUCAGCUUCCUCCUGCAGUAGAUCAGCCUGCUCAAUUGCUUUAAGGACAUUCAACAGAGGAUUGAGCAUCA
B19: chr16:45382771:45382772:-_ENSMUSG00000022661_ENSMUST00000163230|mus_mus|mus_mus_mus_hu_True|8_78 (ssRNA)
RNA: GGGAGUUCUACAGUCCGACGAUCCUGGGUCAUGUUAUAAGACAAAUGGACAGGGAGAGCAUGCUUUUCAAAAAAUGUGAGCUAUUGUCUAAGACUAACAAUAUUUAUCUAGCUAUAAAAAUAAGUUUUAAAUGGACGUUAAGACAACAGAGGAUUGAGCAUCA
B20: chr16:45382771:45382772:-_ENSMUSG00000022661_ENSMUST00000163230|mus_mus|mus_mus_mus_hu_True|1_78 (ssRNA)
RNA: GGGAGUUCUACAGUCCGACGAUCCUGGGUCAUGUUAUAAGACAAAUGGACAGGGAGAGCAUGCUUUUCAAAAAAUGUGAGCUAUUGUCUAAGACUAACAAUAUUUAUCUAGCUAUAAAAAUAAGUUAAAUGAAUAAACAUUACCAACAGAGGAUUGAGCAUCA
B21: chr2:121258011:121258012:+_ENSMUSG00000027248_ENSMUST00000028683|mus_mus|FALSE|FALSE (ssRNA)
RNA: GGGAGUUCUACAGUCCGACGAUCCUUGCCUUGUAUCAAAUCUUUAUUAUCUUCCGUCAUAUGAGGACAGAGACCAAAAAUGCUAUCCUGAAUAAAUUUCUUGAUCUUGCCACUGGUCAUUUUCUUUUCAGUAUAUGCCACAGUCAACAGAGGAUUGAGCAUCA
B22: chr16:45382771:45382772:-_ENSMUSG00000022661_ENSMUST00000163230|mus_mus|mus_mus_mus_hu_True|18_78 (ssRNA)
RNA: GGGAGUUCUACAGUCCGACGAUCCUGGGUCAUGUUAUAAGACAAAUGGACAGGGAGAGCAUGCUUUUCAAAAAAUGUGAGCUAUUGUCUAAGACUAACAAUAUUUAUCUAGCUAUAUAAAAAUAAGAAAUGAAUAAGUUAAGACAACAGAGGAUUGAGCAUCA
B23: chr15:42481402:42481403:-_ENSG00000166887_ENST00000318006|hu_hu|FALSE|FALSE (ssRNA)
RNA: GGGAGUUCUACAGUCCGACGAUCCUUUGAAACCGUAGUGAUUUGUUGAAAUGUCAAUAGGUCAUGGACAUAAAUGUUAUUUUCUAACAAGCUGACCAGAAUCUUAAACUGGGAAACCACAUGGAUCUGCUGAAUCUUUUUGGACAACAGAGGAUUGAGCAUCA

Each binder was assayed against T1, UNK ZnF1-3 (assay: nsRBNS (natural sequence RNA bind-n-seq); RBNS binding buffer (assumed for nsRBNS): 25 mM Tris pH 7.5, 150 mM KCl, 3 mM MgCl2, 0.01% Triton X-100, 500 ug/ml BSA, 20 U/ml SUPERase-In, 4 C; UNK is unkempt and MSI1 is Musashi-1; names of the RNAs are library labels; protein concentration not given here; high values mean tight binding).

In order of rising binding signal:
1. B6  0.398 enrichment R
2. B2  0.508 enrichment R
3. B7  0.554 enrichment R
4. B4  0.563 enrichment R
5. B23  0.563 enrichment R
6. B13  0.641 enrichment R
7. B15  0.662 enrichment R
8. B14  0.675 enrichment R
9. B5  0.689 enrichment R
10. B16  0.727 enrichment R
11. B1  0.8 enrichment R
12. B17  0.84 enrichment R
13. B9  0.961 enrichment R
14. B3  1.13 enrichment R
15. B8  1.14 enrichment R
16. B21  1.28 enrichment R
17. B18  1.51 enrichment R
18. B20  4.46 enrichment R
19. B19  5.26 enrichment R
20. B12  5.29 enrichment R
21. B11  5.39 enrichment R
22. B10  6.65 enrichment R
23. B22  10 enrichment R
